The nature of test [1]: qHTS assay to identify small molecule antagonists of the glucocorticoid receptor (GR) signaling pathway - cell viability counter screen (AID 720693). Further: nearly all actives have a fitted effect of over 55% in size. For orientation: Quantitative high-throughput screening tests each substance at several concentrations.
Test [2] in a line: qHTS assay for identifying genotoxic compounds that show differential cytotoxicity against isogenic chicken DT40 cell lines with known DNA damage response pathways - wild type cell line (AID 743012). Further: nearly all actives have a fitted effect of over 60% in size. Further: potency means the concentration at half of the fitted maximal effect. The gist of the method: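 Viability of DNA repair-proficient chicken DT40 cells was assessed by CellTiter-Glo luminescence following 40 h compound exposure at 37 C/5% CO2.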
A short description of test [3]: qHTS assay for identifying genotoxic compounds that show differential cytotoxicity against isogenic chicken DT40 cell lines with known DNA damage response pathways - Rev3 mutant cell line (AID 743014). Further: nearly all actives have a fitted effect of over 55% in size. Further: potency means the concentration at half of the fitted maximal effect.
Test [4] is described as follows: qHTS assay for identifying genotoxic compounds that show differential cytotoxicity against isogenic chicken DT40 cell lines with known DNA damage response pathways - Rad54/Ku70 mutant cell line (AID 743015). Further: nearly all actives have a fitted effect of over 60% in size. Further: potency means the concentration at half of the fitted maximal effect.
Test [5] in a line: qHTS assay to identify small molecule antagonists of the androgen receptor (AR) signaling pathway - cell viability counter screen (AID 743033; further: nearly all actives have a fitted effect of over 45% in size).
A short description of test [6]: qHTS assay to identify small molecule antagonists of the androgen receptor (AR) signaling pathway using the MDA cell line - cell viability counter screen (AID 743041; further: nearly all actives have a fitted effect of over 45% in size). The method in brief: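 Using the breast carcinoma line MDA-kb2 AR-luc, test chemicals were co-incubated with R1881 for 16 h; CellTiter-Fluor reagent, added at 15.5 h, provided a fluorescence measure of live cells.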

Test [7] is described as follows: qHTS assay to identify small molecule antagonists of the thyroid receptor (TR) signaling pathway - cell viability counter screen (AID 743064). Further: nearly all actives have a fitted effect of over 50% in size. Further: potency means the concentration at half of the fitted maximal effect. The method in brief:
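Same-well viability check: GH3.TRE-Luc cells stimulated with 1 nM T3 alongside test compound for 23.5 h, followed by CellTiter-Fluor fluorescence.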

Test [8] can be described thus: qHTS assay to identify small molecule antagonists of the thyroid receptor (TR) signaling pathway (AID 743065). Further: nearly all actives have a fitted effect of over 55% in size. Further: potency means the concentration at half of the fitted maximal effect. The method in brief:
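Antagonism measured as loss of luciferase signal in GH3 cells stably carrying a TRE-luciferase reporter, co-treated with compound and T3 (1 nM final) for 23.5 h at 37 C. Viability was read in the same well by CellTiter-Fluor.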

The test system of test [9] is thyroid hormone receptor (rat, GH3 cells). In words: qHTS assay to identify small molecule agonists of the thyroid receptor (TR) signaling pathway (AID 743066; calls by dose curve).
The target of test [10] is Estrogen receptor (Homo sapiens) (UniProt P03372). In words: qHTS assay to identify small molecule antagonists of the estrogen receptor alpha (ER-alpha) signaling pathway (AID 743069; active means well fitted curve in the direction sought with a large enough effect in the signal ratio in the repeat runs, not every such curve was filed as active; the % refers to the signal ratio). The gist of the method:
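Fluorescence intensity from a beta-lactamase FRET substrate served as the read-out. Cells: HEK293 with stably integrated ER-alpha-UAS-bla reporter. Agonist 17beta-estradiol was co-added with compounds; incubation 18 hr at 37C, substrate 2 hr at room temperature.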

The nature of test [11]: qHTS assay to identify small molecule antagonists of the estrogen receptor alpha (ER-alpha) signaling pathway - cell viability counter screen (AID 743074; calls by dose curve; further: nearly all actives have a fitted effect of over 45% in size).
The target in test [12] is Estrogen receptor (Homo sapiens) (UniProt P03372). In words: qHTS assay to identify small molecule agonists of the estrogen receptor alpha (ER-alpha) signaling pathway (AID 743075; calls by dose curve; further: potency means the concentration at half of the fitted maximal effect).
Sequence of Estrogen receptor (Homo sapiens) (P03372 whole entry, looked up): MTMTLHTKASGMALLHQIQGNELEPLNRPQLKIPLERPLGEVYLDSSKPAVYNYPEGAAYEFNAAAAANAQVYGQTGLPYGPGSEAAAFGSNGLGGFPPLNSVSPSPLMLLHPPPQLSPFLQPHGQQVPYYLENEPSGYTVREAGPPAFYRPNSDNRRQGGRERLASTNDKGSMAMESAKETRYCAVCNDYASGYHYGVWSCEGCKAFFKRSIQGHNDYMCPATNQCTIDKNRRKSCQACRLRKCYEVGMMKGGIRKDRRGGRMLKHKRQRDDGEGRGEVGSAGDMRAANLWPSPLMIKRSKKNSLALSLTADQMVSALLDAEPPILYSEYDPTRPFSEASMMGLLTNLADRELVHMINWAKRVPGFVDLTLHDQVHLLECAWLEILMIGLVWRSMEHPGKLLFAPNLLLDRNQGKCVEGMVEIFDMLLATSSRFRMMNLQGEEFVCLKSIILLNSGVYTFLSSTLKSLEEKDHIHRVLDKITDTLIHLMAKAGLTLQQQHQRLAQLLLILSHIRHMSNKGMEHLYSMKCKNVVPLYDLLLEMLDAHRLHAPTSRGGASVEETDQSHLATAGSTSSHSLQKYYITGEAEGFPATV
Test [13] has the same target. In words: qHTS assay to identify small molecule agonists of the estrogen receptor alpha (ER-alpha) signaling pathway using the BG1 cell line (AID 743079). Further: nearly all actives have a fitted effect of over 20% in size. Further: potency means the concentration at half of the fitted maximal effect.
A short description of test [14]: qHTS assay to identify small molecule antagonists of the estrogen receptor alpha (ER-alpha) signaling pathway using the BG1 cell line - cell viability counter screen (AID 743081).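 Further: compound given together with 17beta-estradiol as the ER stimulus; series mostly up to about 70 µM; nearly all actives have a fitted effect of over 45% in size.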
The next test concerns the target Aromatase (Homo sapiens) (UniProt P11511). In words: qHTS assay to identify aromatase inhibitors (AID 743083). Further: series mostly up to about 70 µM; nearly all actives have a fitted effect of over 55% in size.
Test [15] can be described thus: qHTS assay to identify small molecule antagonists of the estrogen receptor alpha (ER-alpha) signaling pathway using the BG1 cell line (AID 743080; calls by dose curve;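 further: BG1 cells stimulated with 17beta-estradiol alongside compound; series mostly up to about 70 µM; nearly all actives have a fitted effect of over 25% in size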). The gist of the method:
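Seeding, 24 h rest, compound transfer from DMSO, 17beta-estradiol addition, 21.5 h incubation, CellTiter-Fluor (30 min, 37 C), then ONE-Glo (30 min, room temperature): this sequence was run on BG1-Luc-4E2 reporter cells.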

In test [16] the target is Androgen receptor (Homo sapiens) (UniProt P10275). In words: qHTS assay to identify small molecule antagonists of the androgen receptor (AR) signaling pathway using the MDA cell line (AID 743042; further: nearly all actives have a fitted effect of over 55% in size). The gist of the method:
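Antagonist mode: compounds plus R1881 agonist added to MDA-kb2 AR-luc cells, incubated 16 h at 37C. Luciferase reporter luminescence quantified, with multiplexed CellTiter-Fluor readout for cell viability.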

Values joined by “and” are separate entries in the source; they are usually repeats but may differ in a detail not shown here. Identical values can stand only once. Records with an inconclusive call do not appear. Active and inactive are the calls of the source. Unless noted, the call rests on the fitted dose curve; in most records, active means well fitted curve in the direction sought with a large enough effect in the repeat runs; inconclusive means weak or mixed curves; inactive means no such curve, though single readings can be large; an effect the other way counts as inactive or inconclusive.

This is an account of results in PubChem BioAssay (Tox21).

Sequence of Aromatase (Homo sapiens) (P11511 whole entry, looked up): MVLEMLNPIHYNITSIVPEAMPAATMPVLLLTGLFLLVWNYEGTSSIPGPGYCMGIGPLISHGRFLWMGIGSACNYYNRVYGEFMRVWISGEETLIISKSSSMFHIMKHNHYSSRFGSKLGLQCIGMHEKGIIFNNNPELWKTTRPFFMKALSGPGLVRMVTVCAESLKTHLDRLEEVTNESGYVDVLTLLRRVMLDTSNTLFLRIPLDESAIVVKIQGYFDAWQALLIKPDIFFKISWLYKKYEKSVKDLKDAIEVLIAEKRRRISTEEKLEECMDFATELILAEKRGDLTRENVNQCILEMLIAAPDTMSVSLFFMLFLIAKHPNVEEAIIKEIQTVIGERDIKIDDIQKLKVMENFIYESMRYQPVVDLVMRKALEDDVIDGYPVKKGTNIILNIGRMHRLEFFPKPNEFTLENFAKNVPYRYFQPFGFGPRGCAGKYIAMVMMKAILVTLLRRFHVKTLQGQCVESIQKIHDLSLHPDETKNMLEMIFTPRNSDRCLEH
Sequence of Androgen receptor (Homo sapiens) (P10275 whole entry, looked up): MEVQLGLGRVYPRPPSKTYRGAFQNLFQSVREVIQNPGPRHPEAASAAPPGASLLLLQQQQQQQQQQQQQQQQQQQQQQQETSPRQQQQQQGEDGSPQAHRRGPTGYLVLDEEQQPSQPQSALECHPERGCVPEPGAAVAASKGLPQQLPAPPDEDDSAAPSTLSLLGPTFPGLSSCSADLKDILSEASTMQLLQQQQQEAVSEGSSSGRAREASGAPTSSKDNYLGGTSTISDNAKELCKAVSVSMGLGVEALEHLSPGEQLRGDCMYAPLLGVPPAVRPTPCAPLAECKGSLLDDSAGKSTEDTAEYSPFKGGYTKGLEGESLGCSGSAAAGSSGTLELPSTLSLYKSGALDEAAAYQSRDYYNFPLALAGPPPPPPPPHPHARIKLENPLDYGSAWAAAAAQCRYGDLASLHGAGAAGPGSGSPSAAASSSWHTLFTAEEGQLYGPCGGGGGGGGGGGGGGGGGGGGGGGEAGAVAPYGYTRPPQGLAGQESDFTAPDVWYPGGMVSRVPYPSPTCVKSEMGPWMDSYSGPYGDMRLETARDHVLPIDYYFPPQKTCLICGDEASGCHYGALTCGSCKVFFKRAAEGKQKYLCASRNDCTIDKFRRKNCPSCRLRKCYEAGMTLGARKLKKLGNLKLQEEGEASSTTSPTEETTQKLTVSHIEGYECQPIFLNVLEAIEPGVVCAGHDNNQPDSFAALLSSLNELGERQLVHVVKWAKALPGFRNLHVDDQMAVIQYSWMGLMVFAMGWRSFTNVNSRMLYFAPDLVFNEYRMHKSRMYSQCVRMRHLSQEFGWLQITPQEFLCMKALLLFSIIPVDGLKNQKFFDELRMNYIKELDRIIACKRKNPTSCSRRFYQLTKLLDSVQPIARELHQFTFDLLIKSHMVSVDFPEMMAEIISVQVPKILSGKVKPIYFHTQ

For `CCCCNc1ccc(C(=O)OCCOCCOCCOCCOCCOCCOCCOCCOCCOC)cc1`, the Potency result in [1], in [2], in test [3], in test [4], in [5] and in test [6] was “inactive” in each case. For the same compound, the Potency entry in [7], in test [8], in test [9], in [10], in test [11] and in [12] was “inactive” in each case. Also, the Potency result (in [13]; in test [14]; with Aromatase (Homo sapiens)) was “inactive” throughout.
As to `CCn1cc(C(=O)O)c(=O)c2cnc(N3CCNCC3)nc21`, the Potency result in test [1], in test [2], in [3], in test [4], in test [5] and in test [6] was “inactive” throughout. The Potency entry (in [7]; in test [8]; in [9]; in test [11]; in test [14]; in the test with Aromatase (Homo sapiens)) was “inactive” in each case.
In the case of `CCCCCCCN`, the Potency result in test [1], in test [2], in test [3], in [4], in test [5] and in [6] was “inactive” each time. Moreover, the Potency result in test [7], in test [8], in [9], in test [10], in [11] and in [12] was “inactive” each time. Also, the Potency entry (in test [13]; in test [15]; in [14]; with Aromatase (Homo sapiens)) was “inactive” each time.
As to `COCC(C)OC(C)=O` (configuration not stated), the Potency result in test [1], in [2], in [3], in [4], in test [5] and in test [6] was “inactive” each time. For the same compound, the Potency entry in test [7], in test [8], in [9], in test [10], in test [11] and in test [15] was “inactive” in each case. In addition, the Potency result (in [14]; with Aromatase (Homo sapiens)) was “inactive” each time.
For `COc1ccc(C(=O)c2ccc(OC)cc2O)c(O)c1`, the Potency entry in test [1], in [2], in [3], in test [4], in [5] and in [6] was “inactive” throughout. Besides, the Potency result (in test [16]; in test [8]; in [9]; in [11]; in test [14]; with Aromatase (Homo sapiens)) was “inactive” each time. Further, the Potency in [12] was 8.77 µM [fluorescent] (active); in test [13], 30.9 µM (active).
Consider `Cc1[nH]c(C)c(Cl)c(=O)c1Cl`, for which the Potency entry in [1], in [2], in [3], in test [4], in [5] and in test [6] was “inactive” throughout. The Potency result in test [7], in test [8], in test [9], in test [10], in test [11] and in [12] was “inactive” throughout. The Potency entry (in test [13]; in [15]; in test [14]; in the test with Aromatase (Homo sapiens)) was “inactive” each time.
In the case of `N=c1ccn2c(n1)O[C@H]1[C@H](O)[C@@H](CO)O[C@H]12`, the Potency entry in test [1], in [5], in test [6], in test [9], in test [11] and in test [12] was “inactive” each time. In addition, the Potency entry (in [13]; in test [15]; in test [14]; with Aromatase (Homo sapiens)) was “inactive” each time. Moreover, the Potency in test [2] is 211 nM (active) and 193 nM (active); in [3], 237 nM (active) and 137 nM (active); in test [4] it was 266 nM (active) and 172 nM (active); in test [7] it was 0.531 µM (active); in test [8], 531 nM (active) and 545 nM (active).
